# Results: PubChem BioAssay
# The source made the active and inactive calls.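 The calls were made as follows, unless noted: active = NADPH fluorescence slope more negative than the mean of all samples by about 3 SD, 99.7% confidence; inactive = the rest.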
# Experiments:
# [1] = inhibitors of TNFa-induced NFkB p65 translocation, primary screen, imaging, HUVEC, MLSMR starter and 10KST1 sets (AID 438;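 active = inhibition above 20% together with a positive visual image hit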;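 also: compound added about 3h40 before a 20 min TNFalpha stimulation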;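 as to inhibition: signal is the nuclear over cytoplasmic p65 intensity ratio per well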); conditions: HUVEC TNFa-induced p65 nuclear translocation; cell count: measured here: nuclei count (cytotoxicity indicator), at 2.08 µM; inhibition: at 2 µM, stronger effect = higher value, 0% TNFa-plus-vehicle, 100% no-TNFa wells
# [2] = reduction of polyQ htt aggregates in cells – imaging, exon1htt(103Q)mCFP cells, high-content imaging, primary screen (AID 483;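 active = visual image review flags a hit and inhibition of aggregation exceeds 20%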;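 also: compound exposure lasted 3 days before fixation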;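 as to nuclei count: percent of the per-plate median nuclei count of sample wells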); conditions: exon1htt(103Q)mCFP cell line, aggregate imaging, at 2 µM; inhibition of aggregation: stronger effect = higher value; nuclei count: measured here: cell count, toxicity
# [3] = endothelial E-selectin expression blockers – imaging, HUVEC, immunofluorescence, MLSMR starter and 10KST1 sets, primary screen (AID 487;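 active = visually confirmed hit in the image check and inhibition above 20%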;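 as to inhibition: signal is fraction of cell area covered by stained E-selectin grains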;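 as to nuclei count: 100% = median nuclei count of all wells on the same plate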); conditions: HUVEC TNFalpha-induced E-selectin immunofluorescence imaging, at 2 µM; inhibition: stronger effect = higher value; nuclei count: measured here: cell number, toxicity
# [4] = biological target: Voltage-gated potassium channel subunit beta-2 (Rattus norvegicus) (UniProt P62483); assay: inhibitors of rat Kvbeta2 reductase activity – biochemical, NADPH fluorescence, primary screen (AID 622;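 active = fluorescence slope higher than the sample average by over 3 SD, cut at about -0.22 in these data, passing the limit was not always enough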;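 also: slope of raw intensity against log time taken from 70 to 1610 s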); conditions: recombinant KvBeta, 4-cyanobenzaldehyde reduction, at 10 µM, stronger effect = higher value
# Sequence of Voltage-gated potassium channel subunit beta-2 (Rattus norvegicus) (P62483 whole entry, looked up): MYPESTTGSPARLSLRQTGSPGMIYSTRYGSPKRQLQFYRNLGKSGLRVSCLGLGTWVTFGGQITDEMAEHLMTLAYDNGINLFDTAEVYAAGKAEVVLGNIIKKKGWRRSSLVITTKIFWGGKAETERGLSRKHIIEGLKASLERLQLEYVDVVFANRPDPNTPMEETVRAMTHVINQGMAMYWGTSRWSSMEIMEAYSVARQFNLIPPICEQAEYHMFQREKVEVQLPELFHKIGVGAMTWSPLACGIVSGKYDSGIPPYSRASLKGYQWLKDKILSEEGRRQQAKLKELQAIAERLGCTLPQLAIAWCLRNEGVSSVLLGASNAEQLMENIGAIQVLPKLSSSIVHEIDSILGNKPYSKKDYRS
# [5] = biological target: Voltage-gated potassium channel subunit beta-2 (Rattus norvegicus) (UniProt P62483); assay: enhancers of rat Kvbeta2 NADPH turnover – biochemical, NADPH fluorescence, primary screen (AID 623); conditions: Recombinant KvBeta, NADPH fluorescence decrease slope, 10 min; at 10 µM; stronger effect = lower value;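 also: fluorescence intensity change per second fitted from 20 to 320 s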
# [6] = biological target: Alpha-2C adrenergic receptor (Homo sapiens) (UniProt P18825); assay: compounds altering alpha2C-coupled GIRK flux – cell-based, HEK293 alpha2C/GIRK1/2, thallium flux, primary screen (AID 624;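 active = fluorescence slope after compound addition differing from the mean of all screened samples at 99.7% confidence, in either direction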;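 also: slope of fluorescence ratio to pre-addition baseline per second over 15 to 24 s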); conditions: thallium flux BTC fluorescence, at 10 µM, actives lie on both sides
# Sequence of Alpha-2C adrenergic receptor (Homo sapiens) (P18825 whole entry, looked up): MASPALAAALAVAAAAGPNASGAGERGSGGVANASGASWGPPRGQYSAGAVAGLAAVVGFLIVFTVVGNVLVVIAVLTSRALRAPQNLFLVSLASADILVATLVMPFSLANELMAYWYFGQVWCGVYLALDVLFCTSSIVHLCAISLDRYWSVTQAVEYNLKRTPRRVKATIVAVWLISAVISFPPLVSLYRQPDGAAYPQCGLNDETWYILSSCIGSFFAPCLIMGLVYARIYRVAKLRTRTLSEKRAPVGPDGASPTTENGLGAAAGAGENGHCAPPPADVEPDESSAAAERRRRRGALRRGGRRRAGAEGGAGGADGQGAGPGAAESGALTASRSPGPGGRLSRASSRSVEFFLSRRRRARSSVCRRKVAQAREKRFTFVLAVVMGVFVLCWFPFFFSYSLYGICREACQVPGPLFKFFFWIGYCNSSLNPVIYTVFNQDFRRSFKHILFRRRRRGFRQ
# [7] = blockers of RIG-like receptor reporter activation – cell-based, Sendai virus stimulus, luciferase, 10K MLSCN set, TLR/RLR signaling modifier project, primary screen (AID 602276;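 active = inhibition at or above 50% at 10 µM; inactive = inhibition below 50%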;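 also: firefly luciferase from ISG56 promoter only with Renilla not read in this screen; 0% = Sendai virus plus DMSO and 100% = medium plus DMSO without virus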); conditions: HEK293 RL24 IRF3 luciferase reporter, at 10 µM, stronger effect = higher value
# [8] = TLR3 IRF3 reporter activation blockers – cell-based, poly I:C stimulus, luciferase, 10K MLSCN set, primary screen (AID 602277;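 active = inhibition of the reporter signal at or above 50%; inactive = inhibition below 50%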); conditions: HEK293-TLR3 RL24 IRF3 luciferase reporter, at 10 µM, stronger effect = higher value
SMILES,cell count [1],inhibition [1],inhibition of aggregation [2],nuclei count [2] [%],inhibition [3],nuclei count [3] [%],fluorescence slope [4],NADPH fluorescence slope [5],slope [6],inhibition [7],inhibition [8]
COc1ccc(-c2nc(CSCC(=O)N3CCc4ccccc4C3)c(C)o2)cc1OC,643,6.9% (inactive),-5.2% (inactive),101,5.9% (inactive),116,-0.603 (inactive),-1.8e-06 (inactive),0.00589 (inactive),8.21% (inactive),12.7% (inactive)
COc1ccc(N2CCN(C(=O)C(OC(C)=O)c3ccccc3)CC2)cc1 (stereo not given),594,-4.7% (inactive),-4.8% (inactive),92.4,-2.4% (inactive),95.4,-0.386 (inactive),4.8e-05 (inactive),0.00658 (inactive),11.4% (inactive),11.3% (inactive)
CCOC(=O)c1cccc(NC(=O)CNS(=O)(=O)c2cccs2)c1,445,6.8% (inactive),-11.6% (inactive),108,-7.8% (inactive),134,-0.518 (inactive),-4.4e-05 (inactive),0.00596 (inactive),-11.6% (inactive),-10.2% (inactive)
CCOc1cccc(-c2nnc3sc(COc4ccc(OC)cc4)nn23)c1,534,7.7% (inactive),-2.2% (inactive),95.7,-93.7% (inactive),118,-0.433 (inactive),-3.1e-05 (inactive),0.00731 (inactive),7.6% (inactive),17.6% (inactive)
O=C(O)CCn1[nH]c(=O)ccc1=O,172,6.8% (inactive),37% (active),67.3,-3% (inactive),84.3,-0.562 (inactive),1.7e-06 (inactive),0.0053 (inactive),21.4% (inactive),18% (inactive)
CC1(C)NC(=O)N(CCOc2cccc(Cl)c2Cl)C1=O,411,-1.1% (inactive),1.3% (inactive),98,-35.1% (inactive),92.1,-0.338 (inactive),-6.5e-06 (inactive),0.00521 (inactive),16.8% (inactive),18.5% (inactive)
CC(C)C(NC(=O)c1ccco1)C(=O)NCC(c1ccco1)N1CCCCC1 (stereo not given),379,-22% (inactive),6.7% (inactive),99,0% (inactive),97.7,-0.588 (inactive),-2.6e-05 (inactive),0.00507 (inactive),3.26% (inactive),14.7% (inactive)
COc1ccc(N2CCN(CCCNS(=O)(=O)c3c(C)noc3/C=C/N(C)C)CC2)cc1,561,8.7% (inactive),-4.3% (inactive),101,-36.7% (inactive),73.9,-0.54 (inactive),-6e-05 (inactive),0.00583 (inactive),3.23% (inactive),38.9% (inactive)
C(=C\c1ccccc1)/CN1CCN(Cc2ccc3c(c2)OCCO3)CC1,435,0.5% (inactive),2% (inactive),104,-26.4% (inactive),120,-0.442 (inactive),2e-05 (inactive),0.00636 (inactive),14% (inactive),19.9% (inactive)
N#CC1=C(SCC(=O)NC23CC4CC(CC(C4)C2)C3)NC(=O)C(C#N)C12CCCCC2 (stereo not given),755,-9.3% (inactive),16.9% (inactive),100,-142% (inactive),123,-0.519 (inactive),-6.2e-05 (inactive),0.00603 (inactive),16.3% (inactive),-22.7% (inactive)
Cn1c(C(=O)Nc2ccc3c(c2)OCO3)cc2c(=O)n(C)c3ccccc3c21,683,7% (inactive),-6.4% (inactive),104,-20.2% (inactive),104,-0.264 (inactive),-2.8e-06 (inactive),0.00554 (inactive),-13.1% (inactive),-11.2% (inactive)
Cc1nc2ccccc2c2c1C(=O)N(CCC1=CCCCC1)C2=O,410,1.6% (inactive),-3.7% (inactive),74.1,-54.2% (inactive),108,-0.407 (inactive),-4.4e-05 (inactive),0.00396 (inactive),11.5% (inactive),42.1% (inactive)
CCn1c(=O)cc(OCC(=O)NC2CCCCC2)c2ccccc21,336,22.2% (inactive),-2.9% (inactive),110,-15.3% (inactive),113,-0.263 (inactive),1.1e-05 (inactive),0.00609 (inactive),1.11% (inactive),23.9% (inactive)
CCOC(=O)c1sc(NC(=O)CSc2nnc(-c3ccc(OC)cc3)n2CCOC)nc1C,633,12.1% (inactive),12.9% (inactive),88.1,-89.1% (inactive),140,-0.481 (inactive),1.3e-05 (inactive),0.00672 (inactive),13.8% (inactive),24.5% (inactive)
CCOC(=O)c1c(C)oc2c1c1c(c3ccccc32)OCN(Cc2cccnc2)C1,499,-2.1% (inactive),8.8% (inactive),100,-8.4% (inactive),104,-0.367 (inactive),1.6e-05 (inactive),0.00433 (inactive),-1.25% (inactive),15.3% (inactive)
